# Test results as given in PubChem BioAssay AID540267 (National Center for Advancing Translational Sciences (NCATS), 2011).
# The campaign covered roughly 340,000 compounds. About 530 (0.16%) were called active. About 2% were inconclusive and are not listed. Rule as the data show it: active = activity change below about -80%; inconclusive = between about -30% and that limit; inactive = weaker than that. The entries come from a sample that favours actives as a whole.
# Assay: Small Molecules that selectively kill Giardia lamblia: qHTS;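 also: parasites exposed to compound for two days anaerobically before the ATP read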
# Conditions: Giardia lamblia trophozoite viability; at 7.66 µM; stronger effect = lower value
# Description: Giardia lamblia is a human pathogen afflicting impoverished nations, and the most common cause of outbreaks of diarrhea in the United States. Giardia has been classified by the CDC as a category B bioterrorism organism. The favored anti giardiasis drugs in the US are metronidazole or tinidazole, compounds that have undesirable side effects. Moreover, increasing resistance to drug regimes and recurrence are a concern. It is thus clear that alternative drug treatments are needed.
# In a collaboration between the University of Maryland, College Park and the NIH Chemical Genomics Center, a bioluminescence Giardia viability assay based on the trophozoites' ATP content was developed. This assay is suitable for high throughput screening, and miniaturized the assay for compound screening in 1536-well plates. The goal of the project is to screen the Molecular Libraries Small Molecule Repository (MLSMR) for compounds that selectively kill Giardia trophozoites.
# NIH Chemical Genomics Center [NCGC]
# NIH Molecular Libraries Probe Centers Network [MLPCN]
# Assay Submitter (PI): Osnat Herzberg, University of Maryland, College Park, MD.
# 1. Dispense 2 ul/well media
# 2. Dispense 23 nl/well compounds
# 3. Dispense 4 ul/well Giardia trophozoites at a concentration of 100 cells/well
# 4. Incubate 48 hrs at 37 deg C anaerobically
# 5. Dispense 4 ul/well ATPLite 1-Step Luminescence assay kit
# 6. Incubate 15-30 min at room temperature
# 7. Read luminescence signal on ViewLux plate reader
# % is scaled to controls: 0 for no effect and ±100 for the full control effect.
row,SMILES,activity change
1,CCOc1ccc(NC(=O)CSc2nnc3c(n2)[nH]c2ccc(S(=O)(=O)N4CCOCC4)cc23)cc1,-27.7% (inactive)
2,O=C(c1ccc(N2CCOCC2)c([N+](=O)[O-])c1)N1CCN(c2ccccc2F)CC1,8.07% (inactive)
3,O=C(Nc1ccc(Br)cn1)c1ccc([N+](=O)[O-])o1,-87.6% (active)
4,CCOc1ccc(NC(=O)CN(C)C(=O)Cn2c(=O)cnc3ccccc32)cc1OCC,3.18% (inactive)
5,CC1(C)CCc2cc(S(=O)(=O)N3CCN(c4nc(-c5cccs5)nc5ccccc45)CC3)ccc2O1,-0.147% (inactive)
6,CN(C)S(=O)(=O)c1cc(C(=O)Nc2ccn(C)n2)c(Cl)cc1Cl,4.66% (inactive)
7,O=C(NCCc1ccco1)c1ccc(OCc2cn3ccccc3n2)cc1,-6.02% (inactive)
8,CN1C(=O)c2ccc(C(=O)Nc3ccc(Br)cn3)cc2C1=O,6.68% (inactive)
9,COc1ccc(S(=O)(=O)N2CCC(C(=O)OCC(=O)c3ccccc3)CC2)cc1[N+](=O)[O-],-0.271% (inactive)
10,CC(C)c1cc(C(=O)N/N=C/C(Br)=C/c2ccccc2)n[nH]1,15.8% (inactive)
11,C=C1CCN(Cc2ccc(OC)cc2)S(=O)(=O)c2ccccc21,23.9% (inactive)
12,CN(CCO)c1ccc(/C=N/Nc2nncc3ccccc23)cc1,-87.9% (active)
13,Cc1ccc2ccc3c(c2n1)NS(=O)(=O)c1ccccc1-3,-5.37% (inactive)
14,Cc1ccc(N2C(=O)C3C(c4ccccc4)(C2=O)C3(c2ccccc2)c2ccccc2)cc1 (stereo not drawn),6.33% (inactive)
15,Cc1ccc(S(=O)(=O)N2CCN(C(=O)CSc3cc(C)ccc3C)CC2)c(C)c1,-9.03% (inactive)
16,C=CCOc1ccc(/C=C/C(=O)OCC(=O)NC(C)c2ccc(F)cc2)cc1 (stereo not drawn),-21.6% (inactive)
17,C=C1CCN(C(CC(C)C)C(=O)NCc2cc(OC)c(OC)c(OC)c2)S(=O)(=O)c2ccccc21 (stereo not drawn),-2.48% (inactive)
18,CC(=O)OCC(NC(=O)C(Cc1ccccc1)NC(=O)OC(C)(C)C)C1OC(n2ccc(=O)[nH]c2=O)C(OC(C)=O)C1OC(C)=O (stereo not drawn),-16.1% (inactive)
19,CCOc1ccc(C(C)=O)cc1CSc1nnc(-c2ccncc2)n1CCOC,1.79% (inactive)
20,Oc1ccc(Cl)cc1C1C=C(c2ccc3c(c2)OCO3)NC(c2ccc(F)c(Br)c2)N1 (stereo not drawn),-24.8% (inactive)
21,C=CCCN(C(Cc1ccccc1)C(=O)OC)S(=O)(=O)c1cc(Br)ccc1Br (stereo not drawn),-13% (inactive)
22,Cc1ccc(-c2nc3ccccn3c2Nc2ccc(F)cc2)o1,13.3% (inactive)
23,O=[N+]([O-])c1ccccc1Nc1ccc(O)cc1,-6.38% (inactive)
